Measurements taken from PubChem BioAssay (NCI).
This is part of a sample that, as a whole, favours compounds with a hit. Of some 83,000 tested, about 20% had one in any assay.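 Cell lines were cultured in 96-well plates, exposed to a single compound concentration, and assessed for percent growth 48 hours later.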 A number with no mark means an inactive call. Active and inactive are the calls of the source. Rule for the calls: active = growth percent below 10; inactive = the rest.

How the values were obtained:
Experiment in all cases: NCI-60 one-dose screen, 48 h (100 = growth as untreated, 0 = no growth, -100 = all killed)
EKVX NSCLC = details: 10 µM unless noted
SN12C renal = details: 10 µM unless noted
UO-31 renal = details: 10 µM unless noted
TK-10 renal = details: 10 µM unless noted
ACHN renal = details: 10 µM unless noted
CAKI-1 renal = details: 10 µM
A498 renal = details: 10 µM unless noted
CCRF-CEM leukemia = details: 10 µM unless noted
MOLT-4 leukemia = details: 10 µM unless noted

Row | SMILES | growth (EKVX NSCLC) | growth (SN12C renal) | growth (UO-31 renal) | growth (TK-10 renal) | growth (ACHN renal) | growth (CAKI-1 renal) | growth (A498 renal) | growth (CCRF-CEM leukemia) | growth (MOLT-4 leukemia)
1 | CCN1CCN(Cc2ccc(C(=O)Nc3nc4ccc(Oc5ccnc(C(=O)NC)c5)cc4s3)cc2C(F)(F)F)CC1 | 52.4% | 77.4% | 33.2% | 91.6% | 57.4% | 47.2% | 74.1% | 60.6% | 
2 | COc1ccc2c(c1)c(-c1nn3c(=O)cc(-c4ccccc4)nc3s1)cn2C | 85.3% | 45.2% | 38.1% | 64.1% | 44.3% | 46.6% | 4.32% (active) | 34.7% | 
3 | COc1cc2c3c(n(CCCN4CCCC4)c(=O)c2cc1OC)-c1cc2c(cc1C3=O)OCO2 | -55.3% (active) | 11.8% | 40.4% | -86% (active) | 55.6% | 55.3% | 80.2% | -11.9% (active) | 
4 | Cn1cc(-c2nn3cc(-c4cccnc4)nc3s2)c2ccccc21 | 43.8% | 33.4% | 32.2% | 80.5% | 48.1% | 43.5% | 36.6% | 38% | 
5 | COCCOc1ccc(-c2csc(NC(=O)CN3CCN(CCO)CC3)n2)cc1NS(=O)(=O)c1cccc2c(N(C)C)cccc12 | 80.5% | 81.1% | 65.3% | 107% | 85.8% | 92% | 79.4% | 46.3% | 
6 | C=CCn1c(SCC(=O)Nc2cccc(C(=O)/C=C/c3cc(OC)c(OC)c(OC)c3)c2)nc2ccccc2c1=O | 78.2% | 41% | 49% | 112% | 45.7% | 44.2% | 75.6% | 9.12% (active) | 
7 | COc1cnc2c(c1)C(=O)c1c-2n(CCCNCC2CC2)c(=O)c2cc(F)ccc12 | 13.3% | 0.563% (active) | -81.7% (active) | -32.9% (active) | -62% (active) | -27.2% (active) | -31% (active) | -2.04% (active) | 
8 | CS(=O)(=O)c1nccc(-c2c(-c3ccc(F)c(OCCc4ccccc4)c3)nc3sccn23)n1 | 59.5% | 83.7% | 85.5% | 100% | 90% | 84% | 90.4% | 84.2% | 
9 | COCCOc1ccc(-c2csc(NC(C)=O)n2)cc1NS(=O)(=O)c1cccc2c(N(C)C)cccc12 | 85.2% | 79.8% | 64.2% | -21.2% (active) | 72% | 71.3% | 74.8% | 105% | 
10 | CCOC(=O)CC(=O)CSC1=NC2C(NN1)N(C)C(=O)N2C (configuration not stated) | 56.2% | 91.6% | 57.2% | 104% | 82.6% | 88.5% | 118% | 38.8% | 
11 | Oc1ccc(CSc2nnc(-c3ccncc3)o2)c2cccnc12 | 47.6% | 7.4% (active) | 12.4% | 34.6% | 40.5% | 7.09% (active) | 9.33% (active) | 26% | 25.7%
12 | COc1cc2oc(-c3cccc(NC(=O)c4cc(NC(=O)[C@H](C)N)ccc4Cl)c3)cc(=O)c2c(OC)c1OC | 90.7% | 90.9% | 72.3% | 99.8% | 91.3% | 85.3% | 71.8% | 71.7% | 76.3%
13 | CS(=O)(=O)c1ccc2c(c1)c1c(n2C(=O)c2ccc(Cl)cc2)CCCC1 | 59.7% | 41.2% | 40.3% | 67.6% | 43.6% | 37.1% | 38.2% | 25.4% | 
14 | Cn1cc(-c2nn3cc(-c4cccnc4)nc3s2)c2cc(F)ccc21 | 80.9% | 85.2% | 70.5% | 129% | 83.8% | 78.1% | 103% | 89.2% | 
15 | COC(=O)c1nc(-c2ccc(C)cc2)oc1S(=O)(=O)N1CCN(c2oc(-c3ccccc3)nc2C#N)CC1 | 106% | 100% | 94% | 111% | 100% | 97.4% | 85.8% | 39.8% | 
16 | NC(=O)N1N=C(c2cc3ccccc3oc2=O)CC1c1cn(-c2ccccc2)nc1-c1ccc(Cl)cc1 (configuration not stated) | 24.3% | 47.4% | 17.8% | 93.4% | 32.5% | 32.9% | 54.5% | 7.27% (active) | 17.3%

Row | SMILES | growth (EKVX NSCLC) | growth (SN12C renal) | growth (UO-31 renal) | growth (TK-10 renal) | growth (ACHN renal) | growth (CAKI-1 renal) | growth (A498 renal) | growth (CCRF-CEM leukemia) | growth (MOLT-4 leukemia)
17 | COc1ccc(Oc2ccc(C3CC(c4cc(OC)c(OC)c(OC)c4)=NN3C(C)=O)cc2)cc1 (configuration not stated) | 25.4% | 22.3% | 10.1% | 20% | 20.8% | 36.1% | 29.5% | 37.7% | 14.2%
18 | Cc1cc(=O)n2nc(-c3c[nH]c4ccccc34)sc2n1 | 95.3% | 94.5% | 82.1% | 128% | 96.1% | 99.8% | 95.1% | 115% | 
19 | NNC(=O)c1sc2nc(-c3cnccn3)cc(-c3cccs3)c2c1N | 86.8% | 95.5% | 75.9% | 118% | 95.4% | 87.6% | 79.5% | 62.7% | 77%
20 | O=c1cc(-c2ccccc2)nc2sc(-c3c[nH]c4ccc(Br)cc34)nn12 | 91.2% | 94.9% | 79.6% | 110% | 96.3% | 91.4% | 85.5% | 123% | 
21 | COc1cc2c3c(n(CCCNCC4CC4)c(=O)c2cc1OC)-c1cc2c(cc1C3=O)OCO2 | 66% | 44.6% | 49.8% | 72.5% | -73.1% (active) | -72.5% (active) | 68.6% | -9.44% (active) | 
22 | CNC(=O)c1cc(Oc2ccc3nc(NC(=O)c4cccc(C(F)(F)F)c4)sc3c2)ccn1 | 101% | 96% | 99.1% | 116% | 102% | 93.6% | 87.3% | 109% | 107%
23 | CS(=O)(=O)c1nccc(-c2c(-c3ccc(F)c(OCc4ccc(F)cc4)c3)nc3sccn23)n1 | 28.4% | 86.2% | 80.1% | 105% | 91.3% | 81.5% | 76.6% | 79.4% | 
24 | Cn1cc(-c2nn3c(=O)cc(-c4ccccc4)nc3s2)c2cc(F)ccc21 | 64.3% | 69.6% | 57.1% | 85.6% | 37.7% | 31.6% | 62.5% | 52.8% | 
25 | COc1ccc(/C(C)=C(\c2ccc(Cl)cc2)c2ccc(OCCN)cc2)cc1 | 87.2% | 78.3% | 60.8% | 119% | 84.9% | 67.3% | 90.1% | 66.1% | 
26 | CNC(=O)c1cc(Oc2ccc3nc(NC(=O)c4cc(C)cc(C)c4)sc3c2)ccn1 | 82% | 90.3% | 78.8% | 78.5% | 93.4% | 79% | 59.7% | 57.3% | 58.3%
27 | C=CCn1c(SCC(=O)Nc2cccc(C(=O)/C=C/c3ccc(OC)c(OC)c3)c2)nc2ccccc2c1=O | 100% | 96.8% | 74.6% | 116% | 92.2% | 75.7% | 89.3% | 78.5% | 
28 | COc1ccc(-c2no[n+]([O-])c2Nc2ccccc2Br)cc1 | 96.1% | 90.4% | 69.6% | 145% | 89.2% | 86% | 113% | 109% | 
29 | Cc1ccc(-c2cc(-c3ccc(N(C)C)cc3)n3c(n2)nc2ccccc23)cc1 | 57.9% | 62.8% | 41.8% | 61.1% | 49.3% | 59.3% | 15.6% | 54.8% | 38.9%
30 | COc1cnc2c(c1)C(=O)c1c-2n(CCCn2ccnc2)c(=O)c2cc(OC)c(OC)cc12 | -9.94% (active) | 3.73% (active) | -91.4% (active) | -91.4% (active) | -36.1% (active) | 9.33% (active) | 17.8% | -2.01% (active) | 
31 | CS(=O)c1nccc(-c2c(-c3ccc(F)c(OCCc4ccc(F)cc4)c3)nc3sccn23)n1 (configuration not stated) | 36.1% | 93.4% | -45.1% (active) | 107% | 37.7% | 47.3% | 82.2% | 14.5% | 9.78% (active)
